For the first test, the target named is FGFR1. The experiment in a line: pooled miR-30 sensor sort-seq; sequence = guide strand. To be noted: shRNA.
In turn, TAAATCTCTGGTAACGACCCTT came in with a sensor-assay potency score (higher = more potent) of 0.102. Consider ATCATGTACAGCTCGTTGGTGC, for which the sensor-assay potency score (higher = more potent) is -0.372. On the same count and under the same terms, the same measure for TTGTCTTTTTATAGTAGTCGAT: -0.804; for TTTATAGTAGTCGATGTGGTGA: -0.221. Take TTCATCATCTCCATTTCTGAGA: the sensor-assay potency score (higher = more potent) is -0.548.

On to TAGCGGTGCAGAGTGTGGCTGT, for which the sensor-assay potency score (higher = more potent) is -0.244. On the same count and under the same terms, the same measure for TTTTAATATATAGCAACTGATG: -1.31; for TCTTAAGTGAAGCACCTCCATC: -1.39; for TGTAGCAGTATTCCAGCCCTGG: -0.142.

Another test deals with FHOD1. Described as above. To be noted: shRNA.
Sequence TTGTTGATGAGGGTGACCGTGT returned a sensor-assay potency score (higher = more potent) of -0.769. The same measure, in the same setting: with TACAAACACCAACAGCAGCTTC the figure was -0.751.

In the case of TAGCTTCTCAATGCCATCCTTG, the sensor-assay potency score (higher = more potent) is -0.31. For the sequence ATGACTGTCAGCATCTCCCCGG, the sensor-assay potency score (higher = more potent) was -0.753. Sequence TTCTACAAACACCAACAGCAGC gave a sensor-assay potency score (higher = more potent) of -1.07. For TTGCAGAGCACAATCCTCCAAC, the sensor-assay potency score (higher = more potent) was -0.554.

TTTGTAGATGCTCCTCTCGCTG: the sensor-assay potency score (higher = more potent) is -1.11. On the same count and under the same terms, the same measure for TCGTAGAGCACAAGCTGCGTGC: -0.434; for TTCTTCGATGTCTCCATCCTCC: -0.285.

As for TTGTAGATGCTCCTCTCGCTGG, the sensor-assay potency score (higher = more potent) was -0.582.

Turning to TCTGTCTCGGTGATCATGCGTC, the sensor-assay potency score (higher = more potent) is -0.332.

The target of another test is FH. The description is as above. Conditions: shRNA.
In turn, TTTACTTGTTGAACATAACCAC returned a sensor-assay potency score (higher = more potent) of 0.162.

For TTACATTCATATTTGTCTGAGT, the sensor-assay potency score (higher = more potent) amounted to 0.037. TTGTCTGAGTTCCTGATCCAGT had a sensor-assay potency score (higher = more potent) of -0.75.

TTCTGTCACACCTCCAATCTTA came in with a sensor-assay potency score (higher = more potent) of -0.00125. In turn, TTGCTTCACACTGAGTAGGGTT had a sensor-assay potency score (higher = more potent) of -0.374. TATATGAGGATTGAGAGCTGTC showed a sensor-assay potency score (higher = more potent) of 0.308.

As to AACATAACCACTAAATTCCTGC, the sensor-assay potency score (higher = more potent) was -0.241.

In turn, TAACACATTTTTAATCATCATT displayed a sensor-assay potency score (higher = more potent) of -1.28.

TTGCATTAGCAATCTTTGGATC: the sensor-assay potency score (higher = more potent) is -0.818. TCTTAGACCTAGCACATCCTAG came in with a sensor-assay potency score (higher = more potent) of -0.529. In turn, TTACTTGTTGAACATAACCACT had a sensor-assay potency score (higher = more potent) of -1.14. Take TTAAAGTTCATCGTAGATCTCA: the sensor-assay potency score (higher = more potent) came to 0.281. Turning to TTCTATTGCAGCAGCAATGTGC, the sensor-assay potency score (higher = more potent) was -0.565. On to TTTGCTATCTTCATCAGACTGC, for which the sensor-assay potency score (higher = more potent) was 0.482. As to TATTGCAGCAGCAATGTGCATT, the sensor-assay potency score (higher = more potent) is -0.245. Same read-out and setting: the same measure for TGGATCAAGACCATAATCCTGG: 0.098; for TATTGCATTAGCAATCTTTGGA: 0.0448. TTTCCTTTCAAACTTATCCGTT: the sensor-assay potency score (higher = more potent) is -0.472.

The sequence TTCATCAGCTTGTTGATCCTTT had a sensor-assay potency score (higher = more potent) of 0.529.

For TTTCCTTTAAGGTTGATCCATT, the sensor-assay potency score (higher = more potent) was -0.612.

These data come from the OligoGym collection.
Further: reference of the scale not given here.
